Screen size: about 310,000 compounds; about 2,200 (0.71%) showed an effect of 50% or more. Effects have a minus sign here. The sample holds strong results, similar compounds and a random draw of the others, so the mix is not that of the screen.
Target: human ether-à-go-go-related gene (hERG) potassium channel (human, UniProt Q12809)
Experiment: primary screen, population patch clamp on CHO cells stably expressing hERG; higher = less effect of the substance

human ether-à-go-go-related gene (hERG) potassium channel, sequence (Q12809 whole entry, looked up): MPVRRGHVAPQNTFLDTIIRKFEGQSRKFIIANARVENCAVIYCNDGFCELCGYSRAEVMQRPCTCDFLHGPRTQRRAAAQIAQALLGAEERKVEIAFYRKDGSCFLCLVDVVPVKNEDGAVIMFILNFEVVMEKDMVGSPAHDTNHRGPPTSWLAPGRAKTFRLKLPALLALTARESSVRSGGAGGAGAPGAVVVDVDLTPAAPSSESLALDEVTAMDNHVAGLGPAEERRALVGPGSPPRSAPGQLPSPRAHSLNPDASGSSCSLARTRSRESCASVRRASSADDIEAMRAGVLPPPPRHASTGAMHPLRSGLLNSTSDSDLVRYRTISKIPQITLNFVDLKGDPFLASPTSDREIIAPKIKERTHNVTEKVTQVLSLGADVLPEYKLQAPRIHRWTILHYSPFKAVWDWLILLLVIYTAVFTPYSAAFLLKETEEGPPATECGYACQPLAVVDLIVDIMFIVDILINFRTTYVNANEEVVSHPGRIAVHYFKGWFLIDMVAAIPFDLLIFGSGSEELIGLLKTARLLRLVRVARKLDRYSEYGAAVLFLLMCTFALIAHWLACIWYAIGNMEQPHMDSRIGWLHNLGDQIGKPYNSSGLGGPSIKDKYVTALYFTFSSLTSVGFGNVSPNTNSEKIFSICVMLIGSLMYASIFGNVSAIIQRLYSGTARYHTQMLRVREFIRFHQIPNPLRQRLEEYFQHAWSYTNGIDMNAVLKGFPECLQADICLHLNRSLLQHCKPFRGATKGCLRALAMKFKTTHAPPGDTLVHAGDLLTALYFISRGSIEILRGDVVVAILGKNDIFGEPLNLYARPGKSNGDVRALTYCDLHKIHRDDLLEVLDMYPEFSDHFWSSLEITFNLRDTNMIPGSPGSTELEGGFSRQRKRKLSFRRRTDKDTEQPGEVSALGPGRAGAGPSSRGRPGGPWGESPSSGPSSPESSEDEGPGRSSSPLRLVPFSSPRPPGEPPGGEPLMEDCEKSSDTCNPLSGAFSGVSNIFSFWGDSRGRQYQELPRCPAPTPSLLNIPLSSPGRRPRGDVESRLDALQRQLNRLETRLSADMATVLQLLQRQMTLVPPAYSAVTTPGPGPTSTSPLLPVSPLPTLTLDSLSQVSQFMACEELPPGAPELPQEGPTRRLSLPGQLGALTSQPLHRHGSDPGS

Row | Compound | hERG current change (%, negative = inhibition) at 1uM
1 | O=C(NCCCn1ccnc1)/C(=C/c1ccccc1)NC(=O)c1ccccc1 | -47.6%
2 | CCN(CC)C(=O)CSc1nc2c(sc(=S)n2CC)c(=O)n1-c1ccccc1 | -13.3%
3 | O=C(CCCN1CCC(C(=O)c2ccc(F)cc2)CC1)c1ccc(F)cc1 | -86.2%
4 | O=C(O)C(=O)O.O=[N+]([O-])c1cccc(OCCCN2CCC(Cc3ccccc3)CC2)c1 | -82.9%
5 | CC1(C)CC2(CC(c3ccccc3)Oc3cc(O)ccc32)NC(=O)N1 (stereo not shown) | 10.8%
6 | CCOCCCNS(=O)(=O)c1ccc2c(c1)oc(=O)n2CC(=O)OCC | 10.3%
7 | O=C(COC(=O)CCC(=O)c1ccccc1)NCCc1ccccc1 | 4.19%
8 | CC(C)(C)c1ccc(C(=O)NCCc2ccccc2)cc1 | 6.65%
9 | CCOC(=O)C1(CCOc2ccccc2)CCN(Cc2ccc(OC)cc2)CC1 | -77.4%
10 | CN(C)CCNC(=O)/C(=C/c1ccc(-c2ccc(Cl)cc2)o1)NC(=O)c1ccccc1 | -82%
11 | Cn1nnnc1Sc1ncnc2scc(-c3cccc(S(C)(=O)=O)c3)c12 | 12.6%
12 | COc1ccc(C(=O)NCCN2CCN(C(=O)c3ccc(OC)cc3)CC2)cc1 | -22.1%
13 | CCN1CCN(c2ncnc3sc(C(=O)Nc4ccccc4F)c(C)c23)CC1 | -50.9%
14 | O=C(CC1CCCCC1)NCc1ccco1 | 7.39%
15 | Br.COc1cccc(C(=O)CN2C3=NCCCN3c3ccccc32)c1 | -61.2%
16 | CCC(=O)N1CCc2cc(S(=O)(=O)NC(C(=O)NCc3ccc(C)cc3)C(C)C)ccc21 (stereo not shown) | 1.57%
17 | COc1ccc([N+](=O)[O-])cc1NS(=O)(=O)c1ccc(Cl)c(C(=O)Nc2sc3c(c2C#N)CCCCC3)c1 | 17.4%
18 | CCN(CC(=O)NCc1ccc(Cl)cc1)C(=O)c1ccc2cc(OC)ccc2c1 | 7.72%
19 | Clc1ccc2c(N3CCOCC3)ccnc2c1 | 0.204%
20 | CC(Nc1nc(N2CCN(S(C)(=O)=O)CC2)nc2ccccc12)c1ccccc1 (stereo not shown) | -14%
21 | COC(=O)c1[nH]c2ccccc2c1NC(=O)C(C)N1CC(C)OC(C)C1 (stereo not shown) | 10.2%
22 | Br.N=c1n(CCN2CCOCC2)c2ccccc2n1CC(=O)c1ccc(Cl)c(Cl)c1 | -69.1%

Row | Compound | hERG current change (%, negative = inhibition) at 1uM
23 | CCCCCCn1c(SCCN2CCOCC2)nc2c1c(=O)[nH]c(=O)n2C | -64.1%
24 | O=C(CN1CCCCCC1)Nc1ccc(Cl)cn1 | 6.51%
25 | CN1CCN(C(=O)/C(=C/c2ccco2)NC(=O)c2ccccc2)CC1 | -37.1%
26 | COc1cccc(OC)c1C(=O)Nc1ccnn1C | -75.9%
27 | O=C(Nc1ccnn1C1CCN(Cc2ccccc2OC(F)F)CC1)c1cccnc1 | 2.05%
28 | COc1ccc(C(=O)N2CCN(Cc3ccc4c(c3)OCO4)CC2)cc1[N+](=O)[O-] | -6.08%
29 | C=CCn1c(SCC(=O)N2CCN(C(=O)c3ccco3)CC2)nc2sc(CC)cc2c1=O | -85.6%
30 | O=C(COc1ccc2ccccc2c1)N1CCN(Cc2ccncc2)CC1.O=C(O)C(=O)O | -14.8%
31 | CCC1C(=O)C(C)(C)C(=O)OC1c1ccc([N+](=O)[O-])cc1 (stereo not shown) | 9.82%
32 | O=C(CN1CCN(Cc2ccccc2)CC1)Nc1ccc(Cl)cn1 | -70%
33 | COc1cc(S(=O)(=O)Nc2ccccc2N2CCCCC2)ccc1NC(C)=O | -4.5%
34 | Cc1ccc(-c2nnc(SCc3ccc(C#N)cc3)n2Cc2ccco2)cc1 | -19.2%
35 | COc1ccc(NC(=S)N2CCC(NC(=O)c3ccc(OC)cc3)CC2)cc1 | 11.3%
36 | C=C(C)CNC(=O)CCc1nnc(C2(c3ccc(Cl)cc3)CCC2)o1 | 12.3%
37 | C=CCn1c(SCC(O)Cn2c3ccccc3c3ccccc32)nnc1-c1ccco1 (stereo not shown) | 13.9%
38 | O=C1CCCc2oc3c(cc(NS(=O)(=O)c4ccc5c6c(cccc46)C(=O)N5)c4ccccc43)c21 | -6.54%
39 | CCC1CCCCN1C(=O)Nc1cc(Cl)ccc1OC (stereo not shown) | 15.2%
40 | CCCN(CCC)CCCNC(=O)c1cn(CC)c2ccc(S(=O)(=O)N3CCc4ccccc4C3)cc2c1=O | -47.9%
41 | CC(C)C(=O)Nc1cccc(NC(=O)c2cccnc2)c1 | -1.01%
42 | CCOC(=O)N1CCN(Cc2cc(=O)oc3cc4c(cc23)CCC4)CC1 | -3.49%
43 | C#CCNC(=O)C1=C[C@H](c2ccc3c(c2)OCO3)C[C@H](OCCCCO)O1 | 15%
44 | Cc1ccc(OCCN2CCNCC2)c([N+](=O)[O-])c1.O=C(O)C(=O)O | 17.4%

Row | Compound | hERG current change (%, negative = inhibition) at 1uM
45 | COc1ccc(S(=O)(=O)Nc2ccc(Cc3ccncc3)cc2)cc1OC | 7.28%
46 | CCc1ccc(C(=O)OCC(=O)Nc2cccc(S(=O)(=O)NC3=NCCCCC3)c2)cc1 | 7.29%
47 | Cc1cccc(C(=O)NCC(=O)NC2CCC(C)CC2)c1 (stereo not shown) | 1.64%
48 | CCCn1c(N)c(C(=O)CSc2nnc3n2CCCCC3)c(=O)[nH]c1=O | 4.02%
49 | Cc1cc(=O)[nH]c(N/N=C/c2c[nH]c3ccccc23)n1 | 9.01%
50 | COc1ccc(C(=O)NC2CC2)cc1OC1CCN(Cc2ccc(F)cc2)CC1 | -81.9%
51 | CCCN(CCC)CCCNC(=O)C1CCN(S(=O)(=O)c2cccc3nsnc23)CC1 | 12.5%
52 | COc1ccc(N(C(=O)Cn2nnc3ccccc32)C(C(=O)NC(C)(C)C)c2ccc(OC)c(O)c2)cc1 (stereo not shown) | 14.6%
53 | Cc1ccc(S(=O)(=O)N(C)c2ccc(C(=O)Nc3c(C)n(C)n(-c4ccccc4)c3=O)cc2)cc1 | 4.15%
54 | CCCCCCN1C=CC=C/C1=C/C=C(C#N)C#N | -26.6%
55 | Cc1sc2nc[nH]c(=O)c2c1-c1ccc(F)cc1 | 17.2%
56 | CCO[C@@H]1OC(C(=O)N2CCN(Cc3ccc4c(c3)OCO4)CC2)=C[C@H](c2ccc(C(F)(F)F)cc2)[C@H]1CCCO | 3.44%
57 | Cc1cc(C)c2cc(C(=O)N3CCC(C(=O)c4ccc(F)cc4)CC3)[nH]c2c1 | 8.43%
58 | COc1ccccc1CNC(=O)CN1CCC(NC(=O)c2ccccc2F)CC1.Cl | 1.06%
59 | CCOc1ccc2[nH]c(O)c(NC(C)=O)c2c1 | 5.98%
60 | Cc1cc(C(=O)N2CCN(c3ccc([N+](=O)[O-])cc3)CC2)c(C)o1 | -35.1%
61 | COc1ccc(-c2nnc3ccc(SCC(=O)N4CCCCC4)nn23)cc1OC | 6.34%
62 | O=C(CSc1nc2ccccc2c(=O)n1CC1CCCO1)NCCc1ccccc1 (stereo not shown) | 19.6%
63 | COc1cc(CNCCc2ccccc2)ccc1OCc1ccc(Cl)nc1.Cl | -0.117%
64 | Cc1ccsc1C(=O)C1CCCN(Cc2cccn2-c2ccccn2)C1 (stereo not shown) | -81.7%
65 | CC(=O)Nc1ccc(S(=O)(=O)NCCC(=O)OCC(=O)c2ccccc2)cc1 | 6.41%
66 | CCOC(=O)c1sc(=S)n(-c2cc(OC)ccc2OC)c1N | 6.58%

Row | Compound | hERG current change (%, negative = inhibition) at 1uM
67 | C(=C\c1ccccc1)/CSc1nnc(-c2cccnc2)n1Cc1ccco1 | -51.9%
68 | COCCn1c(SCC(=O)Nc2ccc(OC)cc2)nnc1-c1ccoc1C | 12.2%
69 | c1ccc(-c2c(-c3ccccc3)n(Cc3ccco3)c3ncnc(NCCCn4ccnc4)c23)cc1 | -9.73%
70 | Cc1n[nH]c(=O)nc1N/N=C/c1cccs1 | 14.8%
71 | CCC(=O)Nc1nc(C)c(C(=O)N2CCCCC2)s1 | 12.8%
72 | Cc1cccc(NC(=O)c2c(F)c(F)c(F)c(F)c2F)c1 | -0.482%
73 | O=C(NC1CCCCCC1)c1ccc(CS(=O)Cc2cccc(Cl)c2)o1 (stereo not shown) | 5.33%
74 | COc1ccc(CCNC(=O)c2cccc3ccccc23)cc1OC | 22%
75 | COCCn1c(SCC(=O)N(C)C2CCS(=O)(=O)C2)nc2ccccc2c1=O (stereo not shown) | 4.99%
76 | Cc1ccc(S(=O)(=O)N2CCN(c3nc(CN4CCCC4)nc4sc(C)c(C)c34)CC2)cc1 | -48.8%
77 | COc1ccc(C2c3ccc(O)cc3Oc3ncn(Cc4ccco4)c(=N)c32)cc1 (stereo not shown) | -43.5%
78 | Cc1ccc(C(=O)N/C(=C/c2ccc(Cl)cc2)C(=O)N2CCOCC2)cc1 | -9.41%
79 | CCOc1ccc(CN2CCCC(C(=O)c3ccccc3OC)C2)cc1 (stereo not shown) | -74.1%
80 | O=C(Nc1cc(Cl)cc(Cl)c1)c1cnn2cccnc12 | 16.2%
81 | Cn1c(CCN2CCOCC2)nc2cc(NC(=O)COc3ccc(Cl)cc3)ccc21 | 2%
82 | O=S(=O)(Nc1nc2ccccc2nc1NCCN1CCOCC1)c1cccc(Cl)c1 | 8.11%
83 | Cc1oc(-c2ccc(Cl)cc2)nc1CN1CCCC(C(=O)NCc2ccccn2)C1 (stereo not shown) | -44.2%
84 | COC(=O)c1sc(NC(=O)c2cc(-c3ccccc3)nc3ccccc23)c(C#N)c1C | -6.75%
85 | Cl.O=C(NCCCn1ccnc1)c1ccc(N2CCCCCC2)c([N+](=O)[O-])c1 | -51.6%

Source: article PMC4336329 (PLoS ONE, 2015)
